PubChem BioAssay (NCATS)
Where “and” joins values, the source holds several entries; their conditions need not be identical. Identical values can stand only once. Results filed as inconclusive are left out. More than one record can exist for a structure, and the calls need not agree. Calls of active or inactive are those of the source. Unless noted, calls follow the shape of the dose curve; as a rule, active = well fitted curve in the direction sought with a large enough effect; inconclusive = small, poorly fitted or top-dose-only effect, or another doubt; inactive = no such curve, though single readings can be large; an effect the other way counts as inactive or inconclusive.

What was measured:
[1] = target: Guanine nucleotide-binding protein G(i) subunit alpha-1 (Homo sapiens) (UniProt P63096); experiment: qHTS Assay for Inhibitors of RGS12 GoLoco Motif Activity (Green Fluorophore) (AID 879);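 also: negative values mean loss of peptide binding seen as reduced polarization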
Sequence of Guanine nucleotide-binding protein G(i) subunit alpha-1 (Homo sapiens) (P63096 whole entry, looked up): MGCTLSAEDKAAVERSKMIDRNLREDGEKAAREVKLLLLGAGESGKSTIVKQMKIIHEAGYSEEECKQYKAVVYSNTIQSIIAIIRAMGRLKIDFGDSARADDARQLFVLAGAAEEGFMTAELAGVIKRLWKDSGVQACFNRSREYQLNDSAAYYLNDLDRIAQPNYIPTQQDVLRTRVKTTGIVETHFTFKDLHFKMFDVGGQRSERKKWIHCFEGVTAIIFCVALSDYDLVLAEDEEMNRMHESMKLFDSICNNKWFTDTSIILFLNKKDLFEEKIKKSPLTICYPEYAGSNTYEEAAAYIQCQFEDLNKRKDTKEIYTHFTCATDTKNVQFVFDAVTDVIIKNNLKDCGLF
Procedure, shortened: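 A drop in FITC polarization marked displacement of the FITC-tagged RGS12 GoLoco peptide (10 nM) from Gαi1 (50 nM). Compounds were incubated 10 min at room temperature in Tris pH 7.5 buffer containing 150 mM NaCl, 0.1 mM GDP and 0.05% NP40; unlabeled peptide titration served as control.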

[2] = target: Cytochrome P450 2C9 (Homo sapiens) (UniProt P11712); experiment: qHTS Assay for Inhibitors and Substrates of Cytochrome P450 2C9 (AID 883); also: nearly all actives have a fitted effect of over 60% in size
Sequence of Cytochrome P450 2C9 (Homo sapiens) (P11712 whole entry, looked up): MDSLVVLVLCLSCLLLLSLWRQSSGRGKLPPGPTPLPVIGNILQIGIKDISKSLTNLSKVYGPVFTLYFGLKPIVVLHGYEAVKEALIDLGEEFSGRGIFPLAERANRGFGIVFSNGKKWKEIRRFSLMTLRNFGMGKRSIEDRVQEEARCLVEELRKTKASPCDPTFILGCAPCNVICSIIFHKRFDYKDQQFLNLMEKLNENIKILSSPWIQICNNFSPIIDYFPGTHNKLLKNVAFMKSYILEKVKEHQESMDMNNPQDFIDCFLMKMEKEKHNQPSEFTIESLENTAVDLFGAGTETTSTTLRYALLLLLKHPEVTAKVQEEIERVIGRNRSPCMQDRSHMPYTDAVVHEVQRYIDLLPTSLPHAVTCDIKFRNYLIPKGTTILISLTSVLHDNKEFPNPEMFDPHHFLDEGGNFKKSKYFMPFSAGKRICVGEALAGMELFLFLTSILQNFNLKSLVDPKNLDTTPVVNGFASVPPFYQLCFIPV
Procedure, shortened: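 Signal: luciferase luminescence reporting luciferin produced by CYP2C9. Conditions: 10nM enzyme, Luciferin-H 100uM at KM, 25mM KPO4, 37C, 60 min NADPH-driven reaction. Reference: 57uM sulphaphenazole as 100% inhibition.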

[3] = target: Cytochrome P450 3A4 (Homo sapiens) (UniProt P08684); experiment: qHTS Assay for Activators of Cytochrome P450 3A4 (AID 885); also: nearly all actives have a fitted effect of over 65% in size
Sequence of Cytochrome P450 3A4 (Homo sapiens) (P08684 whole entry, looked up): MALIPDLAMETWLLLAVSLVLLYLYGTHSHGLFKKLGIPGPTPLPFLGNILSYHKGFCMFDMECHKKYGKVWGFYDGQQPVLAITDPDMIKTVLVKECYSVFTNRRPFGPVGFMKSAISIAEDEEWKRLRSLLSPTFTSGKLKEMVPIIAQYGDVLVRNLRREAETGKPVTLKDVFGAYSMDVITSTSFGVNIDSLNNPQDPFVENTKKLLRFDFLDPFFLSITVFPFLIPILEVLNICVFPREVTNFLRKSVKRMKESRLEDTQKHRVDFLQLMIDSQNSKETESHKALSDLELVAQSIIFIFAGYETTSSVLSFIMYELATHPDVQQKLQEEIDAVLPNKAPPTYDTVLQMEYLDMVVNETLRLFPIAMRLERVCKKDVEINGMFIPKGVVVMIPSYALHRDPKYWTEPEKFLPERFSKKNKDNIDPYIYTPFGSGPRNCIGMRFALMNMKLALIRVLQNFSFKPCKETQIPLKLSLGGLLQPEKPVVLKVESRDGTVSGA
Procedure, shortened: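 Using 20nM recombinant human CYP3A4 in potassium phosphate (200mM), substrate Luciferin-PPXE at 25uM, luminescent luciferin detection followed a 60-min RT NADPH reaction; data scaled to 57 uM ketoconazole.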

[4] = target: Cytochrome P450 2C19 (Homo sapiens) (UniProt P33261); experiment: qHTS Assay for Inhibitors and Substrates of Cytochrome P450 2C19 (AID 899); also: nearly all actives have a fitted effect of over 60% in size; also: potency is read from the fitted curve at half-maximal effect
Sequence of Cytochrome P450 2C19 (Homo sapiens) (P33261 whole entry, looked up): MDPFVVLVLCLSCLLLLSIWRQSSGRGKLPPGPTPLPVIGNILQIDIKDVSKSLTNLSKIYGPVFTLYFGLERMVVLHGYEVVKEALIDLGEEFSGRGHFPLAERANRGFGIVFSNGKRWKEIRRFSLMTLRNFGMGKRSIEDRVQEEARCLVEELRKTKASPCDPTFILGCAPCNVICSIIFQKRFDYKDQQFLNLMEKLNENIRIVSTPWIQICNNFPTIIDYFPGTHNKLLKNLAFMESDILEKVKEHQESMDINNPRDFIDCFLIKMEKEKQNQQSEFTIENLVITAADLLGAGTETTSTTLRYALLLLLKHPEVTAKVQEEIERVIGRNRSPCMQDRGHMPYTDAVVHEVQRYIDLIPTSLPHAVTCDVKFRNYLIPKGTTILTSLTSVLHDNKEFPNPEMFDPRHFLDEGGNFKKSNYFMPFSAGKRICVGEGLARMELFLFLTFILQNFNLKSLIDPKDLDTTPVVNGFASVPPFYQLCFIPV
Procedure, shortened: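 Signal comes from luciferase acting on luciferin released by CYP2C19-mediated hydroxylation of Luciferin-H EGE, 10uM (KM). Assay mix: 5nM enzyme, 50mM KPO4; 60 min at 37C with NADPH regeneration. Data normalized against 57uM ketoconazole.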

[5] = qHTS Assay for Identification of Small Molecule Agonists for Thrombopoietin (TPO) Signaling Pathway (AID 917)
Procedure, shortened: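 First, Ba/F3 cells with human TPO receptor were held overnight without IL-3. Next, compounds and TPO (26 pM final) were added. After 24 hrs at 37 C, luciferase detection reagent was added and luminescence measured following 10 min at room temperature.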

[6] = Cellular Toxicity (caspase-3) H-4-II-E (AID 663);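 also: cells exposed to compound for 16 hr before readout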
Procedure, shortened: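 H-4-II-E rat hepatoma, 1500 cells/well, 5 hr settle at 37 °C; compound 16 hr, 37 °C, complete medium; Caspase-Glo 3/7, 20 min RT; luminescence. DMSO = 0%, 100 uM tamoxifen = 100%; Hill-equation AC50.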

[7] = Cellular Toxicity (caspase-3) Hek293 (AID 664);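 also: cells exposed to compound for 16 h at 37 °C before readout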
Procedure, shortened: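 Luminescent Caspase-Glo 3/7 readout (aminoluciferin release) in HEK293 cells after 16 h compound treatment, 37 °C. Normalization: DMSO = basal, 100 uM tamoxifen = 100% stimulation. Concentration-response fitted with standard Hill equation for AC50.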

[8] = Cellular Toxicity (caspase-3) N2a (AID 665);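 also: compound exposure lasted 16 h at 37 °C before readout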
Procedure, shortened: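 Luminescent Caspase-Glo 3/7 readout in N2a mouse neuroblastoma cells after 16 h compound exposure at 37 °C. Signal scaled to DMSO (basal) and 10 uM staurosporine (100%). Concentration-response fitted with Hill equation for AC50.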

[9] = Cellular Toxicity (caspase-3) NIH 3T3 (AID 666)
Procedure, shortened: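 NIH 3T3, 1000 cells/well, 5 hr settle then 16 hr compound at 37°C; Caspase-Glo 3/7, 20 min RT, luminescence. DMSO = basal, 100 uM tamoxifen = 100%. Hill-equation AC50, qHTS.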

[10] = Cellular Toxicity (caspase-3) Renal Proximal Tubule (AID 667);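 also: cells exposed to compound for 16 hours at 37 °C before detection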
Procedure, shortened: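 Primary rat proximal tubule cells, 1000/well, 5 h plating at 37 °C, then compound 16 h at 37 °C. Caspase-Glo 3/7 reagent, 1 h RT, luminescence. Normalized to DMSO (basal) and 10 uM staurosporine (100%); Hill-fit AC50.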

[11] = Confirmation and Secondary Assay for Modulators of Hemoglobin Beta Chain Splicing at IVS2 654 locus (AID 910);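 also: HeLa cells stably carrying EGFP split by mutant beta-globin IVS2-654 intron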
Procedure, shortened: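 HeLa cells stably expressing EGFP interrupted by β-globin IVS2-654 intron, seeded overnight in Opti-MEM/2% FCS, then treated 2 days at 37 °C. Restored splicing read as total peak GFP intensity per well by laser scanning cytometry (488 nm excitation, 500–520 nm emission); 500 nM antisense PNA as control.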

[12] = Cell Viability - LYMP2-001 (AID 921); also: series mostly up to about 92 µM; nearly all actives have a fitted effect of over 70% in size
Procedure, shortened: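 Human lymphoblastoid cells (Coriell), 2500 per well, were preincubated 5 hr at 37 C, then exposed to compounds in complete medium for 24 hr at 37 C. Cellular ATP was read by CellTiter-Glo luminescence; AC50 from Hill fits of concentration-response data.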

[13] = target: Muscarinic acetylcholine receptor M1 (Rattus norvegicus) (UniProt P08482); experiment: qHTS Assay for Antagonists of Acetylcholine Muscarinic M1 Receptor: Kinetic Measurement of Intracellular Calcium Response (AID 943); also: nearly all actives have a fitted effect of over 75% in size; also: potency is read from the fitted curve at half-maximal effect
Sequence of Muscarinic acetylcholine receptor M1 (Rattus norvegicus) (P08482 whole entry, looked up): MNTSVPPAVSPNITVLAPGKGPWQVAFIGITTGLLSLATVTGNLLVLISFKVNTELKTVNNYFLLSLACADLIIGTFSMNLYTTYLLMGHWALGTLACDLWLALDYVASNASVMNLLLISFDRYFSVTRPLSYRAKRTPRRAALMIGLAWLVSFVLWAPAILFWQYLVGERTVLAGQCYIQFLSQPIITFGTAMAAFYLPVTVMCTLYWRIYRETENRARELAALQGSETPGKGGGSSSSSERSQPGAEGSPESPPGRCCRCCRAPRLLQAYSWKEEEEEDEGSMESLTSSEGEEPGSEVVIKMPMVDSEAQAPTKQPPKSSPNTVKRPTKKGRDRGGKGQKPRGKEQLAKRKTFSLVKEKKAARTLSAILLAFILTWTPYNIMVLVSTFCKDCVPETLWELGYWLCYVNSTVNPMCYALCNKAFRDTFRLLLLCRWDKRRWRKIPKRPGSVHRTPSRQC
Procedure, shortened: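 Read-out: peak over basal Fluo-4 fluorescence, kinetic at 1 Hz for 4 min after EC80 carbachol (100 nM final). Rat M1-CHO cells, dye loaded 1 h at 37C, compound added 10 min before agonist.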

[14] = target: Muscarinic acetylcholine receptor M1 (Rattus norvegicus) (UniProt P08482); experiment: qHTS Assay for Antagonists of Acetylcholine Muscarinic M1 Receptor: Measurement of IP-One Response (AID 944); also: nearly all actives have a fitted effect of over 75% in size; also: potency is read from the fitted curve at half-maximal effect
Procedure, shortened: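 Read-out: HTRF competition between d2-IP1 and Eu-cryptate anti-IP1 antibody, emission 620 and 665 nm. Stimulus was carbachol, EC80 (200 nM), for 30 min in M1-CHO cells (rat receptor), after 10 min compound pre-treatment.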

[15] = Confirmation and Secondary Assay for Modulators of Hemoglobin Beta Chain Splicing at IVS2 705 locus (AID 930);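 also: HeLa cells stably expressing the EGFP-705 splicing reporter; GFP fluorescence per well restored by corrected splicing of the IVS2-705 intron in EGFP; series mostly up to about 46 µM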
Procedure, shortened: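 Splice-correction reporter: EGFP cDNA split by beta-globin intron 2 bearing the 705 mutation, stably in HeLa. Compound incubation 2 days, 37C; fluorescent objects 5-250 µm summed per well.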

[16] = target: Cytochrome P450 2D6 (Homo sapiens) (UniProt P10635); experiment: qHTS Assay for Inhibitors and Substrates of Cytochrome P450 2D6 (AID 891); also: nearly all actives have a fitted effect of over 60% in size; also: potency is read from the fitted curve at half-maximal effect
Sequence of Cytochrome P450 2D6 (Homo sapiens) (P10635 whole entry, looked up): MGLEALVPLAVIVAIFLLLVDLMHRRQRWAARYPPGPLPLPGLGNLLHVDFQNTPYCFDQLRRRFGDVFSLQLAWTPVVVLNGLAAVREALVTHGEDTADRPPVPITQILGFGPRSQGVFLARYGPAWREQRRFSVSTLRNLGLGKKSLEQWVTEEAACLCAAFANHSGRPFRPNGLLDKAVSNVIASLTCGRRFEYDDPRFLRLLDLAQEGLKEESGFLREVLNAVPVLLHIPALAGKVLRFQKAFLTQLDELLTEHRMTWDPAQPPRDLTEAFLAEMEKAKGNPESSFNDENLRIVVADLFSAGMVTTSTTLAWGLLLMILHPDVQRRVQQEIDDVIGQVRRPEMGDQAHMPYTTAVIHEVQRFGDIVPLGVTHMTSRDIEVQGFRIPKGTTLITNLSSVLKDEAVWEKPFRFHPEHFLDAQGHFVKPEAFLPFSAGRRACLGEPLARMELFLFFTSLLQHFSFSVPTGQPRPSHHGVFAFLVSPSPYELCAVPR
Procedure, shortened: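 Luminescent read-out of luciferin formed by 5 nM human CYP2D6 demethylating 30 uM Luciferin-ME EGE (Km level) over 60 min at room temperature after NADPH regeneration addition. Data normalized to full inhibition by 1.43 uM quinidine.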

[17] = qHTS Assay for Identification of Small Molecule Antagonists for NFkB Signaling Pathway (AID 895; active = well fitted inhibition curve with a large enough effect in the signal ratio, with a control signal flat, not every such curve was filed as active; the % refers to the signal ratio; also: potency is read from the fitted curve at half-maximal effect)
Procedure, shortened: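 ME-180 NFkB-bla cells (beta-lactamase under NFkB response element), plated overnight, treated with compound then 10 pM TNF alpha (about EC50) for 5 hrs at 37 C. LiveBLAzer FRET read at 460/530 nm emission, 405 nm excitation.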

[18] = qHTS Assay for Identification of Small Molecule Antagonists for Thrombopoietin (TPO) Signaling Pathway (AID 918); details: TPO-dependent cell signaling reporter, antagonist mode; also: potency is read from the fitted curve at half-maximal effect; nearly all actives have a fitted effect of over 60% in size
Procedure, shortened: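 Luminescence read-out: GPIIb-promoter luciferase in Ba/F3 cells carrying human TPO receptor. Compounds added with 26 pM TPO (EC50), 24 hrs, 37 C, 5% CO2; cells deprived of IL-3 overnight beforehand. Inhibition of signal scored.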

[19] = target: Cytochrome P450 3A4 (Homo sapiens) (UniProt P08684); experiment: qHTS Assay for Inhibitors and Substrates of Cytochrome P450 3A4 (AID 884); also: series mostly up to about 57 µM; nearly all actives have a fitted effect of over 50% in size
Procedure, shortened: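 Luminescent readout of luciferin produced by CYP3A4 (20 nM) dealkylation of Luciferin-PPXE, 25 uM (its KM). NADPH-driven reaction ran 60 min at RT after 10 min compound preincubation; data scaled to 57 uM ketoconazole as 100% inhibition.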

Measured: Potency

CN(C)CCCN1c2ccccc2CCc2ccccc21
inactive: [1] | [2] | [3] | [4] | [5]

O=C1c2c(O)cccc2Cc2cccc(O)c21
inactive: [6] | [7] | [8] | [9] | [10] | [11] | [12]

NCCNCCNCCNCCN
inactive: [6] | [7] | [8] | [9] | [10] | [12]

Cc1cc(N)c2ccccc2[n+]1CCCCCCCCCC[n+]1c(C)cc(N)c2ccccc21
inactive: [1] | [3] | [11]
active: [13] 1.78 µM | [14] 2.24 µM

C[C@]12C[C@H](O)[C@H]3[C@@H](CCC4=CC(=O)CC[C@@]43C)[C@@H]1CC[C@@H]2C(=O)CO
inactive: [6] | [7] | [8] | [9] | [10] | [12] | [13] | [14]

Nc1ccc(S(=O)(=O)Nc2nccs2)cc1
inactive: [6] | [7] | [8] | [9] | [10] | [2] | [11] | [15]

CCCCCCCCCCCCOS(=O)(=O)O
inactive: [6] | [7] | [8] | [9] | [10] | [12]

CC(C)C(=O)c1c(C(C)C)nn2ccccc12
inactive and 39.8 nM (active): [16]
inactive: [1] | [2] | [4] | [5] | [13] | [14]

Oc1cccc(O)c1
inactive: [6] | [7] | [8] | [9] | [10] | [3] | [11] | [12] | [15]

CCCCOC(=O)c1ccc(O)cc1
inactive: [6] | [7] | [8] | [9] | [10] | [12]
active: [4] 6.31 µM

CCN(CC)CCOC(=O)C1(C2CCCCC2)CCCCC1
inactive: [1] | [3] | [11]

NCCNCCNCCN
inactive: [6] | [7] | [8] | [9] | [10] | [12]

NC(=O)c1ncn([C@@H]2O[C@H](CO)[C@@H](O)[C@H]2O)n1
inactive: [6] | [7] | [8] | [9] | [10] | [1] | [12] | [14]

NC(=O)N/N=C/c1ccc([N+](=O)[O-])o1
inactive: [6] | [7] | [8] | [9] | [10] | [11] | [12]

Cc1c(O)cccc1C(=O)N[C@@H](CSc1ccccc1)[C@H](O)CN1C[C@H]2CCCC[C@H]2C[C@H]1C(=O)NC(C)(C)C
inactive: [8] | [9] | [10]

COC(=O)C1=C(C)NC(C)=C(C(=O)OC)C1c1ccccc1[N+](=O)[O-]
inactive: [6] | [7] | [8] | [10] | [1] | [11]

Cc1cc2nc3c(=O)[nH]c(=O)nc-3n(C[C@H](O)[C@H](O)[C@H](O)CO)c2cc1C
inactive: [6] | [7] | [8] | [9] | [10] | [3] | [12]

CC1=C(CC(=O)O)c2cc(F)ccc2/C1=C\c1ccc(S(C)(=O)=O)cc1
inactive: [1] | [3] | [4] | [5] | [14]

[Cl][In]([Cl])[Cl]
inactive: [6] | [7] | [8] | [9] | [10] | [12]

COc1ccccc1O
inactive: [6] | [7] | [8] | [9] | [10] | [12]

NC(N)=NCCC[C@H](N)C(=O)O
inactive: [1] | [2] | [16] | [5] | [14]

CC1(C)[C@@H]2CC[C@@]1(C)C(=O)C2
inactive: [6] | [7] | [8] | [9] | [10] | [12]

CNCCCC1c2ccccc2C=Cc2ccccc21
active: [16] 3.98 µM | [17] 8.91 µM | [18] 10 µM | [14] 0.398 µM
inactive: [1] | [3]

CC12CCC(CC1)C(C)(C)O2
inactive: [6] | [7] | [8] | [9] | [10] | [11] | [12]

Nc1cc(=O)[nH]c(N)n1
inactive: [1] | [2] | [16] | [4] | [5] | [13] | [14]

Cc1cc(CC(=O)O)n(C)c1C(=O)c1ccc(Cl)cc1
inactive: [6] | [7] | [8] | [9] | [10] | [11] | [12]

CN(C)CCC=C1c2ccccc2CCc2ccccc21
inactive: [6] | [7] | [8] | [9] | [10] | [1] | [3] | [11] | [5]

O=C1O[C@H]([C@@H](O)CO)C(O)=C1O
inactive: [6] | [7] | [8] | [9] | [10] | [12]

O=c1cc(CO)occ1O
inactive: [19]

NC(=O)NC(=O)Cc1ccccc1
inactive: [19]

N=c1c[n+](N2CCOCC2)[n-]o1
inactive: [17]
